# IMPase Li cell – IMPase inhibition in cells with lithium potentiation; CHO-M1 cells, IP1 TR-FRET (IP-One), carbachol + lithium; Potency, µM (titrated, usually from 59.4 µM), without a hit: at the top dose activity, negative = IMPase inhibition, usual class: inhibitors; hit rate 0.35% among 210,000; AID 1457;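 further: IP1 builds up when IMPase is blocked and the TR-FRET signal falls; potency means the concentration at half of the fitted maximal effect; plate controls were basal vehicle for no effect and high inhibitor control for full effect; nearly all actives have a fitted effect of over 50% in size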
#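 Readout is a homogeneous TR-FRET IP1 immunoassay (Ex 320, Em 665 and 620), where raised cytosolic IP1 lowers signal. Cells were CHO-M1 treated 30 min at 37C with test compounds plus a little lithium; AC50 values came from Hill-equation fitting.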
# 12-hLO inh – blocks human 12-lipoxygenase activity | P18054 | purified 12-hLO, xylenol orange hydroperoxide absorbance | Potency, µM (series often up to 57.1 µM), without a hit: at the top dose activity change, negative = inhibition, usual class: inhibitors | hit rate 0.12% among 150,000; further: potency means the concentration at half of the fitted maximal effect; nearly all actives have a fitted effect of over 55% in size
#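 150 nM 12hLO, 25 mM Hepes pH 7.0 + 0.01% Triton X-100; cpd preinc 15 min RT; 40 uM arachidonic acid, 30 min RT; Fe-XO 30 min; A573/A405 ratio as read-out.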
# IMPase cell inh – membrane-permeable compound that blocks inositol monophosphatase; P97697; CHO-M1 cells, IP1 accumulation, HTRF TR-FRET ratio; inhibition (IP1 accumulation), % at 46.1 µM; 120,000 tested, under 10 active; active means well fitted curve in the direction sought with a large enough effect in the signal ratio, not every such curve was filed as active; inconclusive means small, poorly fitted or top-dose-only effect, or a change in a side signal; inactive means no such curve, though single readings can be large or run the other way; the % refers to the signal ratio;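 further: cells stimulated with carbachol in lithium chloride buffer; plate controls were DMSO basal wells for no effect and reference inhibitor wells for full effect; higher means more IMPase inhibition seen as more IP1 and lower FRET ratio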
#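 Carbachol-driven Gq signalling in CHO-M1 cells (2000/well) generates IP1. Compounds that block IMPase raise IP1 and so reduce the FRET signal from Eu-anti-IP1 and d2-IP1 after a 10 min room-temperature lysis.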
# PNC inhibitor – perinucleolar compartment assembly inhibition. PC3M PTB-GFP, PNC prevalence imaging, 16 h; hits give low values. activity change (PNC), negative = inhibition, % at 10 µM. hit rate 3.1% among 140,000;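 active means readout at or below -70, meaning at least 70% loss of cells showing the perinucleolar compartment, a nuclear body marking cancer cells; inconclusive means readout between -30 and a set limit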;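 further: plate controls were DMSO wells for no effect and camptothecin positive control wells for full effect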
#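 Read-out is percentage of cells bearing a perinucleolar compartment, from automated 20x imaging of fixed, Hoechst-stained PC3M PTB-GFP cells. Cells were seeded 4 h, then exposed 16 h to compound (23 nl of library stock) in duplicate plates.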
# 15-hLO-2 inh – blocks human 15-lipoxygenase 2 activity; O15296; purified 15hLO-2, xylenol orange hydroperoxide absorbance; Potency, µM (series often up to 57.1 µM), without a hit: at the highest dose activity change, negative = inhibition, hits mostly inhibitors; hit rate 0.56% among 110,000; AID 881; further: potency means the concentration at half of the fitted maximal effect; nearly all actives have a fitted effect of over 60% in size
# Target sequence (O15296 whole entry, looked up): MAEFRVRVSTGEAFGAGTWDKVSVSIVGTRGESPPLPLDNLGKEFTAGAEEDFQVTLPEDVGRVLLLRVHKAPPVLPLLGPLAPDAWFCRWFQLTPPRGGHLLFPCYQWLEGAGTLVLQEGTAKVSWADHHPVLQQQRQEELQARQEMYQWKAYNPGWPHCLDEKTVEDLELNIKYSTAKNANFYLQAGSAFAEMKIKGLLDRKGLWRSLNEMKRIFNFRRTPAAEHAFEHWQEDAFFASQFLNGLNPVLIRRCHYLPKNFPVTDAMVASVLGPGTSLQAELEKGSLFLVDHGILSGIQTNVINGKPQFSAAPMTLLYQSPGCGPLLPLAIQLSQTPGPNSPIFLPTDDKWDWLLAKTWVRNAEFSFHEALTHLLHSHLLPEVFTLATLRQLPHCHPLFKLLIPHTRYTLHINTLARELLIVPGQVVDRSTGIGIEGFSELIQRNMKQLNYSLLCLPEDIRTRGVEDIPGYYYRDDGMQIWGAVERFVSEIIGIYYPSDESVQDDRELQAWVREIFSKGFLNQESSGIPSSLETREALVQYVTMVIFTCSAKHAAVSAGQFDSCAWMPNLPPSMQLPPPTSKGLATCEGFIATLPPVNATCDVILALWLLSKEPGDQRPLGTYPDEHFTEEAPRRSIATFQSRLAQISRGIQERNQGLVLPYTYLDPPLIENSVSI
#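 Purified human 15hLO-2 (50 nM) preincubated 15 min with compound, then 45 uM arachidonic acid for 90 min at RT in 25 mM Hepes pH 7.5, 0.01% Triton X-100. Hydroperoxide detected by Fe-xylenol orange; 573/405 nm absorbance ratio.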
# HPGD block – inhibitors of human 15-hydroxyprostaglandin dehydrogenase (HPGD) | AID 894 | Potency, µM, for the others: at the top dose activity change, negative = inhibition, usual class: inhibitors | P15428 | hit rate 4.3% among 150,000 | purified HPGD, NADH fluorescence kinetic, PGE2 substrate; active means well fitted inhibition curve with a large enough effect, not every such curve was filed as active; inconclusive means small, poorly fitted or top-dose-only effect, or another doubt; inactive means no such curve, though single readings can be large or run the other way; further: potency means the concentration at half of the fitted maximal effect
#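 NADH formation kinetics: reaction with 30 uM PGE2 and 1 mM NAD+ (final), 20 nM enzyme, Tris-HCl pH 8 with Tween 20, after 15 min compound preincubation at room temperature. Fluorescence change, last versus first of five reads.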
# Numbers without * were called inactive; ? = inconclusive; nt = no result given; [ ] = dose if it differs, or a comment. Most compounds without a hit are left out; they make up all but 5.3% or so of the library. Unless noted, the call rests on the fitted dose curve; in most records, active means well fitted curve in the direction sought with a large enough effect; inconclusive means small, poorly fitted or top-dose-only effect, or another doubt; inactive means no such curve, though single readings can be large; an effect the other way counts as inactive or inconclusive. Unless noted, on the % scale 0 is the no-effect control and ±100 the full control effect.
SMILES,IMPase Li cell,12-hLO inh,IMPase cell inh,PNC inhibitor,15-hLO-2 inh,HPGD block
CCOC(=O)c1[nH]c(C)c(C(=O)OCCOc2cccc(C)c2)c1C,6%,-2%,7,?,nt,2%
CCCCC(=O)NCCc1cc2ccc(OC)cc2[nH]c1=O,-6%,1%,-2,-100*,nt,?
CC(=O)Nc1nc(=S)ss1,-2%[38.3 µM],-3%,0,22,0%[2.29 µM],25µM*
CCOC(=O)C1=C(c2ccccc2)N2CCS(=O)(=O)N=C2S1,19%[38.3 µM],-1%,-3,-83*,9%,-6%
CCCSc1nnc(NC(=O)Nc2ccccc2)s1,11%,-1%,-2,-11,nt,1%
O=C1C(=O)c2ccccc2C(O)=C1C(CCc1ccccc1)C1=C(O)c2ccccc2C(=O)C1=O,22%,-7%[11.4 µM],nt,nt,5%[11.4 µM],?
COc1ccc(NC(=O)c2ccccc2SC)cc1,6%,nt,nt,nt,nt,nt
COc1cccc(NC(=O)CSc2nc3ccccc3cc2Cc2ccccc2)c1,4%[38.3 µM],2%,12,34,5%,-15%
CCc1c(C)sc(NC(=O)C2CCCCC2C(=O)O)c1C(N)=O (configuration not stated),2%[38.3 µM],-15%,-5,-6,?,4µM*
C=C(C)C1CC=C(C)/C(=N/NC(=O)c2ccoc2C)C1 (configuration not stated),3%,0%,nt,23,nt,1%
O=C(COC(=O)c1cccs1)NCCC1=CCCCC1,-2%,-3%,-2,?,nt,18µM*
Cc1c(N=C2NC(=O)/C(=C/c3ccc(O)cc3)S2)c(=O)n(-c2ccccc2)n1C,3%,-1%,nt,?,nt,-23%
COc1ccc(-c2noc(-c3cccc(Cl)c3)n2)cc1OC,5%,10%,nt,33,nt,-8%
OCCSc1nnc(Nc2ccccc2)s1,-1%[38.3 µM],11%,-3,-17,8%,-24%
COCCn1c(C)c(C(=O)O)sc1=S,-15%[38.3 µM],3%,1,?,-4%,-16%
CC(=O)OC1c2ccccc2C(=O)N1Cc1ccccc1Cl (configuration not stated),23%[38.3 µM],9%,15,-15,2%,18µM*
O=C(Nc1cccc(-c2nc3ncccc3o2)c1)c1sc2cc(Cl)ccc2c1Cl,11µM*,-5%,-1,?,-27%,?
Cn1c(Cc2csc(N)n2)nnc1SCC(=O)NCc1ccccc1,12%[38.3 µM],-1%,-6,-92*,0%[2.29 µM],-10%
NS(=O)(=O)c1ccc(NC(=O)CN2CCCC2)cc1,-4%,nt,nt,nt,nt,nt
Cc1cc(C)n(C(=O)c2ccc(Cn3nc(C)c(Br)c3C)o2)n1,7%,-3%,-4,-100*,nt,-6%
O=C1CN(CC(=O)N2CCOCC2)c2ccccc2O1,50%[38.3 µM],?,11,-118*,8%,-6%
COc1ccc(-c2cc(=O)c3ccccc3o2)cc1OC,10%,-13%,nt,nt,5%,?
O=C(c1cccs1)N1N=C(c2ccccc2)CC1c1ccccc1 (configuration not stated),19%,1%,6,-105*,-7%,?
COc1ccc(N2CSC3=C(C#N)C(c4ccc(OC)c(OC)c4)CC(=O)N3C2)c(OC)c1 (configuration not stated),-11%[38.3 µM],-6%,6,0,?,10µM*
COc1cccc(-n2nnc3c(=O)n(C/C=C/c4ccccc4)cnc32)c1,27%[38.3 µM],-11%,9,19,-7%,10µM*
COc1ccc(Nc2nc(Nc3ccc(OC)cc3OC)nc(N3CCOCC3)n2)c(OC)c1,nt,nt,1,nt,nt,nt
O=C(CSc1ccccn1)c1ccc(F)cc1,-10%[38.3 µM],-11%,7,?,-22%,25µM*
